PubChem BioAssay
“And” between values parts separate entries of the source, which are not always exact repeats. Identical values can stand only once. The source made the active and inactive calls. Unless noted, the rule behind the calls is not given here.

tested on: not listed separately; test: HepG2 cytotoxicity, primary screen, cytotoxicity control for P. falciparum antimalarial project, cell-based, ATP luminescence (AID 2303;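 active = inhibition above 50%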;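 note: 0% = DMSO wells and 100% = digitonin-killed cells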); settings: HepG2 viability, 24-48 h, at 10 µM, hits give high values

Compound	inhibition
COC(C(=O)OCCC1CCCN1C)(c1ccccc1)c1ccccc1 (configuration not stated)	6% (inactive)
CC(Cc1ccc(Oc2ccc(Cl)cc2)cc1)NCC(O)c1cccc(Cl)c1 (configuration not stated)	3% (inactive)
O=C(CCc1ccco1)NC1CCN(CC2(c3ccc(Cl)cc3)CCC2)CC1	-12% (inactive)

molecular target: L-lactate dehydrogenase (Plasmodium falciparum (isolate CDC / Honduras)) (UniProt Q27743); test: PfLDH activity inhibition – cell lysate, 3D7 strain, counter-screen for P. falciparum growth inhibition project (AID 2304);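 note: 0% = vehicle and 100% = reference inhibitor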; settings: P. falciparum 3D7 crude extract, LDH APAD/NBT absorbance; at 2 µM; hits give high values
Sequence (Q27743 whole entry, looked up): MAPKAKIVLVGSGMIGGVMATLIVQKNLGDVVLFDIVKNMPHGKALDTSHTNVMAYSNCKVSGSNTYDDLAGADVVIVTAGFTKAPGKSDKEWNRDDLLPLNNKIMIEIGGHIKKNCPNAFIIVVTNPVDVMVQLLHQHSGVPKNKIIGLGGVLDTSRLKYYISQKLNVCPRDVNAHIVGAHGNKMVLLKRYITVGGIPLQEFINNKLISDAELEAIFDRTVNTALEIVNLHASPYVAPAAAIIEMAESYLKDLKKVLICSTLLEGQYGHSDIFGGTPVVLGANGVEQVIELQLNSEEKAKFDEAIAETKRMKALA

Compound	inhibition
COCCNCc1ccc(-c2ccc(CN(C(=O)NC3CCCCC3)C3CCN(Cc4ccccc4)CC3)cc2)cc1	-1% (inactive)
CC[C@H]1CN2CC[C@H]1C[C@H]2[C@H](O)c1cc(Cl)nc2ccc(OC)cc12	2% (inactive)
CC(=O)Nc1ccc2[nH]cc(C3CCN(CC4CCN(C(=O)/C=C/c5ccc(Cl)c(Cl)c5)CC4)CC3)c2c1	-1% (inactive)
COc1ccccc1CNCC(O)c1cc(C(F)(F)F)ccc1C(F)(F)F (configuration not stated)	5% (inactive)
CC(C)CNCc1ccc(-c2ccc(CN(C(=O)NC3CCCCC3)C3CCN(Cc4ccccc4)CC3)cc2)cc1	-1% (inactive)
O=C(Nc1cc(C(F)(F)F)cc(C(F)(F)F)c1)N1CCC(CN2CCC(c3c[nH]c4ccccc34)CC2)CC1	-1% (inactive)
COc1ccc(OC)c(CNCC(O)c2cc(C(F)(F)F)cc(C(F)(F)F)c2)c1 (configuration not stated)	6% (inactive)
Cc1[nH]c2ccc(O)cc2c1C1CCN(CC2CCC(NC(=O)/C=C/c3ccc(Cl)c(Cl)c3)CC2)CC1 (configuration not stated)	3% (inactive)
CC[C@H]1CN2CC[C@H]1C[C@@H]2[C@@H](OC(=O)c1ccc(Cl)cc1)c1ccnc2ccc(OC)cc12	-1% (inactive)
CC(=O)Nc1ccc(OCCN(CC(F)(F)F)c2ccc(C#N)cc2C(F)(F)F)cc1	1% (inactive)
COc1ccc(CC(C)NCC(O)c2cccc(Cl)c2F)cc1 (configuration not stated)	-6% (inactive)
CN(c1cc(NC(=O)c2cccs2)ccn1)C1CCN(Cc2ccccc2)CC1	-1% (inactive)
Cc1[nH]c2cc(F)ccc2c1C1=CCN(CCCCC2(C)C(=O)Nc3ccccc32)CC1 (configuration not stated)	-8% (inactive)
Cc1cc(C(=O)NC2CCN(CC3(c4ccc(Cl)cc4)CCC3)CC2)on1	-3% (inactive)
O=C(c1cc(C(=O)NCc2ccc(Cl)cc2)c(=O)n(Cc2ccc(Cl)cc2)c1)c1cc(Cl)ccc1O	-1% (inactive)
CCCc1c(C(=O)NC2CCC(CN3CCC(c4c[nH]c5ccccc45)CC3)CC2)cnn1-c1ccccc1 (configuration not stated)	-1% (inactive)
Cc1cc2ccc(CNCCc3ccccc3Br)cc2nc1N	1% (inactive)
CSc1ccc(C[C@@H](C)NC[C@H](O)c2cccc(Cl)c2)cc1	2% (inactive)
CC(=O)N(Cc1ccccc1-c1cccc(CNCCc2ccccc2)c1)C1CCN(Cc2ccccc2)CC1	0% (inactive)
CC(Cc1ccc(S(=O)(=O)N(C(C)C)C(C)C)cc1)NCC(O)c1cccc(C(F)(F)F)c1 (configuration not stated)	4% (inactive)

Compound	inhibition
O=C(/C=C/c1ccc(Cl)c(Cl)c1)N1CCC(CN2CCC(c3c[nH]c4ccc(NS(=O)(=O)c5cccs5)cc34)CC2)CC1	-7% (inactive)
COc1ccc(CC(C)NCC(O)c2cccc(Cl)c2)cc1C (configuration not stated)	-6% (inactive)
CN1CC=C(c2c[nH]c3ccc(Oc4ccccc4)cc23)CC1	-7% (inactive)
CC(Cc1ccc(NC(=O)[C@@H](C)NCCc2cccc(Cl)c2)cc1)NCCc1cccc(Cl)c1 (some centres not stated)	-1% (inactive)
Cc1csc(NC2=NCCN2)n1	0% (inactive)
O=C(C=Cc1cc([N+](=O)[O-])ccc1Cl)NC1CCC(CN2CCC(c3c[nH]c4ccccc34)CC2)CC1 (configuration not stated)	1% (inactive)
CC(=O)C1(c2ccccc2)CCN(CCC2(c3ccc(Cl)c(Cl)c3)CN(C(=O)C3CCCC3)CCO2)CC1 (configuration not stated)	1% (inactive)
S=C(NCCc1ccc(Cl)cc1)NC1CCC(CN2CCC(c3c[nH]c4ccccc34)CC2)CC1 (configuration not stated)	-2% (inactive) and -8% (inactive)
CC(Cc1ccc(SC(C)(C)C)cc1)NCC(O)c1cccc(Cl)c1 (configuration not stated)	-7% (inactive)
CS(=O)(=O)Nc1ccc2[nH]cc(C3CCN(CC4CCN(C(=O)/C=C/c5ccc(Cl)c(Cl)c5)CC4)CC3)c2c1	-5% (inactive)
C=C[C@@H]1CN2CC[C@H]1C[C@H]2[C@H](O)c1cc(-c2ccc(Cl)cc2)nc2ccc(OC)cc12	0% (inactive)
OC(CNCc1ccccc1OC(F)F)c1cccc(C(F)(F)F)c1 (configuration not stated)	-2% (inactive)
C#CCN1CCC2=C(C1)c1c(O)cc(C(C)CCCc3ccc(F)cc3)cc1OC2(C)C (configuration not stated)	5% (inactive)
CC[C@H]1CN2CC[C@H]1C[C@H]2[C@H](O)c1cc(-c2ccc3ccccc3c2)nc2ccc(OC)cc12	-3% (inactive)
COc1ccc2[nH]cc(C3=CCN(C[C@H]4C[C@@H]4C(=O)c4ccccc4)CC3)c2n1	-8% (inactive)
O=C1Nc2cccc3c2C1(CCCCCN1CC=C(c2c[nH]c4ccccc24)CC1)CCC3 (configuration not stated)	3% (inactive)
COC(C(=O)OCCC1CCCN1C)(c1ccccc1)c1ccccc1 (configuration not stated)	2% (inactive)
CC(Cc1ccc(Oc2ccc(Cl)cc2)cc1)NCC(O)c1cccc(Cl)c1 (configuration not stated)	-2% (inactive)
O=C(CCc1ccco1)NC1CCN(CC2(c3ccc(Cl)cc3)CCC2)CC1	-2% (inactive)
